Measurements: PubChem BioAssay (EPA / NIEHS)
Records with an inconclusive call do not appear. Active and inactive are the calls of the source. Rule for the calls, unless noted: active = hit-call score of the fitted dose curve at least 0.9, where 1 is the maximum; inconclusive = response in the unintended direction; inactive = score below 0.9.

Test system: IYD (gene 389434)
Assay: CCTE_GLTED_hIYD: CCTE's human Iodotyrosine Deiodinase (xIYD) Inhibition Assay, Great Lakes Toxicology and Ecology Division (GLTED) Lab (AID 2284317);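 note: cell-free human IYD enzyme made in baculovirus insect cells; iodide freed from monoiodotyrosine measured by cerium arsenite color change at 420 nm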
Conditions: not given
Method in brief: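 In the IYD assay, iodide released from MIT by insect-cell-expressed human enzyme was quantified after 3 h via Sandell-Kolthoff rate at 420 nm, with plate-wise normalization to MNT and solvent controls.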

Structure (SMILES)	outcome	AC50
COP(=O)(OC)O/C(=C\Cl)c1cc(Cl)c(Cl)cc1Cl	inactive	–
CC(C)(c1ccc(OCC2CO2)cc1)c1ccc(OCC2CO2)cc1 (configuration not stated)	inactive	–
O=C1C2(Cl)C3(Cl)C4(Cl)C(Cl)(Cl)C5(Cl)C3(Cl)C1(Cl)C5(Cl)C24Cl (configuration not stated)	–	40.1 µM (active)
C=CC(=O)OCCCCCC(C)C	inactive	–
O=C(O)C(F)(F)C(F)(F)C(F)(F)C(F)(F)C(F)(F)C(F)(F)C(F)(F)C(F)(F)C(F)(F)C(F)(F)F	–	51.3 µM (active)
CC(C)(c1ccccc1)c1ccc(O)c(C(C)(C)c2ccccc2)c1	–	29.2 µM (active)
CC(C)(C)CC(C)(C)c1ccc(O)cc1	–	66.8 µM (active)
CCC[CH2][Sn]([CH2]CCC)([CH2]CCC)[O]C(=O)c1ccccc1	inactive	–
C=CC#N	inactive	–
CCCCCCCCc1ccc(O)cc1	–	35.7 µM (active)
O=C1C(Cl)=C(Cl)C(=O)c2ccccc21	–	55 µM (active)
CCC(C)(C)c1ccc(O)c(C(C)(C)CC)c1	–	37 µM (active)

Test system: not listed separately
Assay: CCTE_Mundy_HCI_iCellGluta_NOG_NeuriteLength: CCTE's Neurite Outgrowth Assay in iCellGluta cells for Neurite Length, Mundy Lab (AID 2284318)
Conditions: not given
Procedure: CCTE_Mundy_HCI_iCellGluta_NOG is a multiplexed, cell-based-readout assay that uses iCell GlutaNeurons from FUJIFILM Cellular Dynamics, Inc. (FCDI), human glutamatergic enriched neurons derived from induced pluripotent stem (iPS) cells, with measurements taken at 50.33 hours after chemical dosing in a microplate: 96-well plate.CCTE_Mundy_HCI_iCellGluta_NOG_NeuriteLength is one of four components of the CCTE_Mundy_HCI_iCellGluta_NOG assay. It measures neurite outgrowth related to neurite length using High Content Imaging of fluorescently labelled markers.Data from the assay component CCTE_Mundy_HCI_iCellGluta_NOG_NeuriteLength was analyzed at the endpoint CCTE_Mundy_HCI_iCellGluta_NOG_NeuriteLength in the positive analysis fitting direction relative to DMSO as the negative control and baseline of activity. Using a type of morphology reporter, loss-of-signal activity can be used to understand developmental effects.
Exposure starts 2 hours post-plating by adding 10 ul of the working solution to 90 ul of media in the wells for a 1/10 dilution. Forty-eight hours after chemical treatment cells are fixed by direct addition of 100 ul of warm (37C) Dulbecco's phosphate buffered saline (DPBS) fixative solution containing 8% paraformaldehyde, 8% sucrose, and 0.1% of 3 mg/ml Hoechst 33342 into each well. Primary antibodies are prepared by dilution in Immunocytochemical Staining Buffer (ISB), 10X Dulbecco's PBS, 0.1% Saponin, 5% Bovine Serum Albumin, 0.5% NaN3 (Sodium Azide) and betaIII-tubulin (rabbit anti-betaIII-tubulin, 1:800) followed by Alexa Fluor-488 secondary (1:500) to label neuronal cell bodies and neurites. A Cellomics ArrayScan VTi HCS Reader is used for automated image acquisition and analysis of neurite outgrowth.

Structure (SMILES)	AC50	outcome
COP(=O)(OC)O/C(=C\Cl)c1cc(Cl)c(Cl)cc1Cl	51.5 µM (active)	–
O=C1C2(Cl)C3(Cl)C4(Cl)C(Cl)(Cl)C5(Cl)C3(Cl)C1(Cl)C5(Cl)C24Cl (configuration not stated)	15 µM (active)	–
O=C(O)C(F)(F)C(F)(F)C(F)(F)C(F)(F)C(F)(F)C(F)(F)F	–	inactive
C=C(C)C(=O)[O][Sn]([CH2]CCC)([CH2]CCC)[CH2]CCC	0.241 µM (active)	–

Test system: not listed separately
Assay: CCTE_Deisenroth_5AR_NBTE_acceptor: CCTE's 5alpha-reductase NanoBRET Target Engagement Assay - Autofluorescence Screen, Deisenroth Lab (AID 2284321; active = hit-call score of the fitted dose curve at least 0.9, where 1 is the maximum; inactive = score below 0.9;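 note: compound fluorescence in the acceptor channel under 460 nm excitation flags autofluorescence artifacts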)
Conditions: actives raise or lower the signal
Method in brief: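 Chemicals diluted to a nominal 100 uM in DMSO were scanned at 460 nm excitation. Samples were read in three independent runs (n=3). Gain or loss of acceptor signal was fitted relative to DMSO.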

Structure (SMILES)	outcome	AC50
CC(C)(c1ccc(OCC2CO2)cc1)c1ccc(OCC2CO2)cc1 (configuration not stated)	inactive	–
CCN1CCC2(CC1)COc1cc3c(cc12)N(C(=O)c1ccc(-c2ccc(-c4nnc(C)o4)cc2C)cc1)CC3	–	2.17 µM (active)
O=C(O)C(F)(F)C(F)(F)C(F)(F)C(F)(F)C(F)(F)C(F)(F)C(F)(F)C(F)(F)C(F)(F)C(F)(F)F	inactive	–
N#CN=C(N)N	inactive	–
C[C@H]1CCCC(=O)CCC/C=C/c2cc(O)cc(O)c2C(=O)O1	inactive	–
C[C@@H]1C[C@@H]([C@H](O)CC2CC(=O)NC(=O)C2)C(=O)[C@@H](C)C1	inactive	–
O=C(OC1CCCCC1)c1ccccc1C(=O)OC1CCCCC1	inactive	–
CCC[CH2][Sn]([CH2]CCC)([CH2]CCC)[O]C(=O)c1ccccc1	–	6.56 µM (active)
c1cc[c]([Hg][c]2ccccc2)cc1	inactive	–
CC(=O)[O][Hg][c]1ccccc1	–	25.3 µM (active)
O=C(Nc1ccc2[nH]ccc2c1)c1cc2cc(F)ccc2n1Cc1cccc(F)c1	inactive	–
O=C1C(Cl)=C(Cl)C(=O)c2ccccc21	inactive	–
O=[N+]([O-])c1ccc(O)c([N+](=O)[O-])c1	inactive	–
CCOP(=S)(OCC)Oc1nc(Cl)c(Cl)cc1Cl	inactive	–
CCC1(c2ccc(N)cc2)CCC(=O)NC1=O (configuration not stated)	inactive	–
C=C(C)C(=O)[O][Sn]([CH2]CCC)([CH2]CCC)[CH2]CCC	–	5.27 µM (active)
